In all, about 330,000 compounds went through this assay and about 4,900 (1.5%) were called active. The entries come from a sample that favours actives as a whole. Unmarked numbers belong to inactive results.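 The calls were made as follows: active = inhibition above about 50% at the single test dose (limit read from the data); inactive = the rest.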

The target in this experiment is Sentrin-specific protease 7 (Homo sapiens) (UniProt Q9BQF6). The experiment in a line: SENP7 protease inhibitors, primary screen, biochemical, luminescence, uHTS (AID 434973).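 Also: plate controls were DMSO with enzyme for no effect and no enzyme buffer wells for full effect.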 The settings on record: recombinant SENP7, Z-RLRGG-aminoluciferin luminescence, 40 min; at 5 µM; active compounds read high.
On to `O=C(CCN1CCCCC1)N=Nc1c(O)[nH]c2ccccc12`, for which the inhibition was -5.94%.
Next, `Cc1cc(C(=O)NNC(=O)c2ccccc2O)c(C)o1`: 9.67%.
With `Cc1ccc(S(=O)(=O)N2CCN(c3ncnc4ccccc34)CC2)cc1`, the inhibition was 0.743%.
Next, `O=C(NCCC(=O)N1O[C@@H]2C=C[C@H]1C2)OCC1c2ccccc2-c2ccccc21`: 3.86%.
Next, `O=C(Nc1ccc(Cl)cc1)Nc1ccc(C(=O)N2CCOCC2)cc1`: 11.1%.
The value for `O=C(Nc1ccc(NC(=O)c2cccs2)cc1)c1ccc2ccccc2c1` was -6.64%.
`COc1ccc(C(CCN(Cc2ccc(OC)c(OC)c2)C(=O)CCl)c2ccccc2)cc1` (stereo unspecified): the inhibition was -4.24%.
The value for `O=C1C(=O)N(CCCN2CCOCC2)C(c2ccc([N+](=O)[O-])cc2)/C1=C(\O)c1ccc2c(c1)OCCO2` (stereo unspecified) was 56.5% (active); that for `CCCCCCCCOC1OC(CO)C(O)C(O)C1NC(C)=O` (stereo unspecified) was -1.17%; that for `Cc1nc2ccc(C(=O)N/N=C/c3ccc(O)cc3)cc2[nH]1` was 0.319%.
Next, `CCc1ccc(OCC(O)CN2CCN(CCO)CC2)cc1` (stereo unspecified): 7.06%; `O=C(/C=C/c1ccco1)Nc1ccc(Oc2ccccc2)cc1`: 63.9% (active); `O=C(Oc1ccc([N+](=O)[O-])cc1)c1ccc2ccccc2n1`: -9.28%.
With `Cc1ncc(CO)c(/C=N/NC(=O)c2cccc(S(=O)(=O)N3CCCC3)c2)c1O`, the inhibition is -7.56%.
Next, `CSc1ccc(/C=N\NC(=O)CC(=O)NC(C)C)cc1`: 4.98%; `Cc1ccc(-c2cn(S(=O)(=O)c3cccc([N+](=O)[O-])c3)nc2N)cc1`: 1.39%; `Cc1cccc(NC(=O)/C=C/c2ccc3c(c2)OCO3)n1`: 78% (active).
The value for `Fc1ccc2nc(N3CCCCC3)sc2c1` was 85.3% (active); that for `CCOC(=O)c1ccc(Nc2cc(C)nc3nc(C)nn23)cc1` was 0.148%; that for `COc1ccc(NS(=O)(=O)c2cc(C(=O)Nc3ccccc3C(=O)O)ccc2C)cc1` was 9.65%.
On to `CCc1ccc(NC(=O)COC(=O)c2cccs2)cc1`, for which the inhibition was 17.2%.
Next, `Cc1cc(=O)oc2c(C)c(OCC(=O)NCCc3ccc(S(N)(=O)=O)cc3)ccc12`: 7.75%.
The value for `CCC1C(=O)c2ccccc2N(C)C1=O` (stereo unspecified) was -6.31%.
Next, `CCOc1ccc(NC(=O)N2CC=C(n3c(=O)[nH]c4ccccc43)CC2)cc1`: 4%; `C/C(=N\NC(=S)Nc1ccc(C)cc1)c1cc2ccccc2o1`: -0.14%.
Take `COc1cc(NC(=O)c2cncc(-c3ccc(C#N)cc3)c2)cc(C(=O)Nc2cccc(C(F)(F)F)c2)c1`: the inhibition is -7.54%.
In the case of `C[C@@H](NC(=O)OC(C)(C)C)c1nnc(S(=O)(=O)Cc2ccccc2)o1`, the inhibition is -2.96%.
Regarding `COc1cccc(NC(=O)CN(C)C(=O)c2ccccc2CCc2ccccc2)c1`, the inhibition is -9.77%.
Next, `COCn1c(C(O)c2ccccc2)cc2ccccc21` (stereo unspecified): 12.5%; `CCOC(=O)c1ccc(Nc2cc3ccccc3c(=O)[nH]2)cc1`: 84.1% (active).
As for `O=C(/C=C/c1ccco1)NC(=S)Nc1ccccc1Br`, the inhibition is -4.36%.
Take `CC(C)(C)C1CCC(OC(=O)CCC(=O)Nc2ccccc2)CC1` (stereo unspecified): the inhibition was 3.21%.
Next, `CCOc1ccc(C(O)Cc2nc3ccccc3n2C)cc1` (stereo unspecified): 3.12%; `O=C(NCCc1ccccc1)C1CC1`: -1.24%; `C[N+](C)(C)CCNC(=O)c1c(O)c2c([nH]c1=O)CCCC2`: 4.83%.
Next, `CC(NC(=O)Nc1cccc([N+](=O)[O-])c1)c1ccc2c(c1)OCO2` (stereo unspecified): 3.89%; `C/C(=N\NC(=O)CC(C)C)c1c(C(F)(F)F)[nH]n(-c2nc3ccccc3s2)c1=O`: 98.7% (active); `O=C1C(=O)N(CCN2CCOCC2)C(c2cccc(Cl)c2)/C1=C(/O)c1ccc2c(c1)OCO2` (stereo unspecified): 0%.
The value for `CCn1ccnc1CN(C)Cc1nc(-c2ccc3c(c2)OCO3)no1` was 3.04%.
With `CCCCCc1ccc(-c2ccc(OCC)cc2)nc1`, the inhibition is 11.8%.
The value for `Cc1ccc(-n2[nH]c(C)c(/C=N/NC(=O)c3cccc([N+](=O)[O-])c3)c2=O)cc1C` was -1.05%; that for `Cc1cccc(OCC(=O)Nc2ccc(NC(=O)c3ccco3)c(C)c2)c1` was 7.42%; that for `CC(=O)Nc1ccc(/C=N/NC(=O)c2cccs2)cc1` was 67.7% (active).
The value for `COc1ccc(CNC(=O)COC(=O)c2c(C)nn(-c3ccccc3)c2C)cc1OC` was 4.03%; that for `Cc1nnc2n1N=C(c1ccccc1)CS2` was -0.787%; that for `CCn1c(CC(=O)Nc2ccccc2C)nnc1SCC(=O)NC1=NCCS1` was -7.93%.
In the case of `CN(CC(=O)Nc1ccc(F)cc1)CC(=O)N1CCCCC1`, the inhibition is 4.6%.
The value for `O=C(Nc1nnc(Cc2ccccc2)s1)c1cnccn1` was 3.97%; that for `CCN1CCN(C(C(=O)NC2CCCC2)c2cc3c(cc2[N+](=O)[O-])OCO3)CC1` (stereo unspecified) was -3.92%.
Next, `Cc1cccc(C)c1Nc1nnc(SCC(=O)Nc2sccc2C#N)s1`: 8.73%; `O=C(O)c1cccc(N=NN2CCCCCC2)c1`: 77.8% (active).
Take `Cc1ccc(NC(=O)Nc2nnc(-c3ccncc3)s2)cc1`: the inhibition is -3.06%.
Next, `CC1CCCCC1NC(=O)COC(=O)Cc1ccc(Br)cc1` (stereo unspecified): 0.5%; `CN(c1ccccc1)S(=O)(=O)c1ccc(Cl)c(C(=O)OCC(=O)N2CCOCC2)c1`: 3.02%.
Next, `O=C(O)c1ccccc1NC(=S)NC(NC(=O)c1ccccc1[N+](=O)[O-])C(Cl)(Cl)Cl` (stereo unspecified): 14%.
Next, `O=[N+]([O-])c1ccc2oc(-c3cccc(O)c3)nc2c1`: 87.7% (active); `O=C(Nc1cccc(C(=O)N2CCCC2)c1)c1ccccc1`: -13%; `COc1cc(C2/C(=C(\O)c3ccc4c(c3)CC(C)O4)C(=O)C(=O)N2Cc2ccco2)ccc1O` (stereo unspecified): 2.43%.
As to `CCN(CC(=O)NCC(=O)Nc1cccc(C)c1C)Cc1ccccc1`, the inhibition is 1.52%.
The value for `COc1ccc(/C=N/Nc2ccccc2C(=O)O)cc1` was 94.3% (active).
The value for `CSc1nnc2ccc(-c3ccc(C)cc3)nn12` was -16.3%.
Next, `Cc1cccc(N(CC(=O)N=Nc2c(O)[nH]c3ccccc23)S(C)(=O)=O)c1C`: 5.39%; `CCN(C(=O)C1CCCN(c2nc(-c3ccc(OC)cc3)no2)C1)c1ccc(OC)cc1` (stereo unspecified): -0.167%; `Nc1ccc(N=Nc2ccccc2Cl)c(N)n1`: 82.3% (active).
In the case of `Cc1noc(C)c1COc1ccc2ccc(=O)oc2c1`, the inhibition was -8.22%.
Next, `CCc1noc(C)c1C(=O)N1CCN(S(=O)(=O)c2cccc(C(F)(F)F)c2)CC1`: 0.961%.
The value for `CCOCCCNC(=O)C1(O)c2cc(Br)ccc2NC(=O)N1c1ccc(C)c(C)c1` (stereo unspecified) was 8.05%; that for `CCCCC(=O)Nc1c2c(nn1-c1ccc([N+](=O)[O-])cc1)CS(=O)(=O)C2` was -1.87%; that for `CC(C)c1c(O)nc(SCCOc2ccc(Cl)cc2)[nH]c1=O` was 8.54%.
The value for `Cc1cccc(-c2noc(-c3ccc(F)cc3)n2)c1` was 94.2% (active); that for `CC(=O)Nc1ccc(C(=O)Nc2cccc(S(=O)(=O)NC3=NCCC3)c2)cc1` was -0.0847%; that for `CC1CCN(C(=O)C2CCN(S(=O)(=O)N3CCC4(CC3)OCCO4)CC2)CC1` was 6.94%.
On to `Cc1[nH]n(-c2ccccc2)c(=O)c1N=Nc1ccccc1C(=O)N1CCCCC1`, for which the inhibition is 0.644%.
The value for `C=CCN(c1ccc(C(=O)Nc2cc(C)cc(C)c2)cc1)S(C)(=O)=O` was 6.36%; that for `Cn1cccc1C(=O)OCC(=O)NCCc1ccccc1` was -5.93%.
Next, `Cc1ccccc1Nc1scc(-c2ccc(Br)cc2)[n+]1-c1ccccc1C`: 0.441%; `C=C(Cl)COC(=O)C1C2C=CC(C2)C1C(=O)O` (stereo unspecified): -1.65%; `O=[N+]([O-])c1ccc2nc(-c3ccccn3)[nH]c2c1`: 70.4% (active).
As to `CCOc1ccc(N/C=C/C(=O)c2cc(OC)c(OC)c(OC)c2)cc1`, the inhibition is -14.5%.
With `CC(C)(C)c1ccc(NC(=O)NCc2ccco2)cc1`, the inhibition is 90.7% (active).
Next, `Cc1ccc(S(=O)(=O)N(C)C)cc1NC(=O)C(C)OC(=O)c1ccc2ccccc2n1` (stereo unspecified): 6.08%; `CCC(C)C(NC(=O)C1CCC(=O)N1C(=O)OCc1ccccc1)C(=O)NC(C(=O)N1CCCC1C(N)=O)C(C)CC` (stereo unspecified): -7.38%; `O=C(CSc1ncn[nH]1)Nc1ccnc2ccccc12`: 11.7%.
With `Cc1ccc(OCc2nc3ccccc3n2C)cc1`, the inhibition is 59.7% (active).
For `O=C(Nc1ccn(Cc2ccccc2)n1)c1n[nH]c([N+](=O)[O-])c1Cl`, the inhibition is 93.9% (active).
As for `O=C(CN1C(=O)NC2(CCCCCC2)C1=O)NCc1cccs1`, the inhibition was 3.72%.
As to `CCC(=O)Nc1ccc(C(=O)NNC(=O)c2ccc(Cl)cc2)cc1`, the inhibition is -16.2%.
The value for `CC(=O)NNC1=Nc2ccccc2N(C)C(C)C1` (stereo unspecified) was 1.41%.
`COc1ccc(CNC(=O)C2CCC(CNc3c(N4CCOCC4)c(=O)c3=O)CC2)cc1` (stereo unspecified): the inhibition is -10.4%.
Next, `O=c1[nH]c(CCl)nc2cc(-c3ccc(Cl)cc3)sc12`: 63.1% (active).
The value for `c1ccc(-n2nc3ccccc3n2)cc1` was 1.86%; that for `COc1ccc(C(=O)NC(=S)Nc2ccc(Cl)cn2)cc1OC` was -7.53%; that for `O=C(Nc1ccc(Cl)cc1)/C(=C1\CCCN1)[N+](=O)[O-]` was 16.3%.
Next, `N/C(=N\OC(=O)N1c2ccccc2Sc2ccccc21)c1ccc(Br)cc1`: -8.09%.
Consider `Cc1c(Br)c([N+](=O)[O-])nn1CC(=O)N1CCN(Cc2ccccc2)CC1`, for which the inhibition is -3.11%.
The value for `O=C(OC1CCOC1=O)c1ccc(-c2nc3ccccc3s2)s1` (stereo unspecified) was 96.8% (active).
